The values below come from PubChem BioAssay (NCATS).

Each structure is given as a SMILES string. Where “and” joins values, the source holds several entries; their conditions need not be identical. Equal entries are not always repeated. Inconclusive results are not listed. Calls of active or inactive are those of the source. Unless noted, calls come from the whole dose curve; as a rule, active = well fitted curve in the direction sought with a large enough effect; inconclusive = small, poorly fitted or top-dose-only effect, or another doubt; inactive = no such curve, though single readings can be large; an effect the other way counts as inactive or inconclusive. Where only a bound is given, the exact number is not on record here.

A short description of assay [1]: Counterscreen qHTS for small molecule stabilizers of the endoplasmic reticulum resident proteome: GLuc-NoTag assay (AID 1508627).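 Note: 0% = thapsigargin alone and -100% = DMSO vehicle control.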 Put shortly:
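Counterscreen line: SH-SY5Y-GLuc-NoTag. Seed, 5 h; compound, 19 h; thapsigargin 100 nM, 4 h; 37C/5% CO2. Readout: secreted GLuc luminescence, coelenterazine 0.07x final, no lysis.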
(In general: A counterscreen serves to expose hits that act by an unwanted route or on another target.)

A short description of assay [2]: Confirmatory qHTS for small molecule stabilizers of the endoplasmic reticulum resident proteome: Secreted ER Calcium Modulated Protein (SERCaMP) assay (AID 1508628). Note: nearly all actives have a fitted effect of over 40% in size. Note: potency is the fitted concentration of half-maximal effect. The procedure, abridged: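 Reporter secretion upon ER calcium depletion (100 nM thapsigargin, 4 h, 37C) is measured as medium luminescence with coelenterazine, after 16 h compound pretreatment of SH-SY5Y-GLuc-SERCaMP cells; primary at three concentrations up to 38.3 uM, follow-up at 11 (up to 76.6 uM).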
Background: In qHTS, concentration-response curves come from the screen itself.

A short description of assay [3]: Primary qHTS for small molecule stabilizers of the endoplasmic reticulum resident proteome: Secreted ER Calcium Modulated Protein (SERCaMP) assay (AID 1508630). Note: % is set by controls: 0 for no effect and ±100 for the full control effect. Put shortly:
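The SH-SY5Y reporter protocol was run at 3 concentrations up to 38.3 uM (primary) or 11 concentrations (follow-up): 16 h compound, 100 nM thapsigargin for 4 h, then extracellular luciferase luminescence.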

For assay [4], the target named is Lysosomal acid glucosylceramidase (Homo sapiens) (UniProt P04062). The assay can be described thus: Glucocerebrosidase-p2 (AID 348; in the data active = potency below about 10 µM; note: potency is the fitted concentration of half-maximal effect). The note with it: purified GBA, blue fluorogenic substrate, 40 min. The procedure, abridged: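 Normal human glucocerebrosidase (0.2 nM) with blue fluorogenic substrate (80 uM final) in citrate/phosphate pH 5.9 with 10mM sodium taurocholate, 0.01% tween-20; 40 min RT, NaOH/glycine stop; fluorescence Ex 365/Em 440; AC50 from a titration from 0.6 nM upwards.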
Chain of Lysosomal acid glucosylceramidase (Homo sapiens) (P04062 whole entry, looked up): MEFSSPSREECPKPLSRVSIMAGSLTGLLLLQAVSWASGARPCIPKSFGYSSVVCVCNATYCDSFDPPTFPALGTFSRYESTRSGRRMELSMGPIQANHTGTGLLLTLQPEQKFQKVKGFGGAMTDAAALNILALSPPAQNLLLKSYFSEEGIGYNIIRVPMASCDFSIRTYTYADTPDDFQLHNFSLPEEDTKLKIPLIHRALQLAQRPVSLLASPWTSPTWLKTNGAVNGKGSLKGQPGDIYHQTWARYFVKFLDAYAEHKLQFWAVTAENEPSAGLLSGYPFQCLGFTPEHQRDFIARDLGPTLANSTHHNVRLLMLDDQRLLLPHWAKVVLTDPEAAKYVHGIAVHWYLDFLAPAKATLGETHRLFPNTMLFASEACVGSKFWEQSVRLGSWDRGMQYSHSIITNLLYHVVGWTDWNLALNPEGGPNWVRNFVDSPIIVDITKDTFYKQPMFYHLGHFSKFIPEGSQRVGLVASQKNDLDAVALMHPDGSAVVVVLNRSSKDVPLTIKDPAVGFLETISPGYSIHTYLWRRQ

Assay [5] can be described thus: AP1 Signaling Pathway (AID 357; active = well fitted curve in either direction with a large enough effect, not every such curve was filed as active; note: % is set by controls: 0 for no effect and ±100 for the full control effect). The procedure, abridged:
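ME-180 cells with beta-lactamase reporter under AP-1 response element, stimulated with EC50 EGF; compounds tested in titration series, 5 h at 37 °C. CCF4 substrate added 2.5 h at room temperature; 460/530 nm emission ratio gave %activity and AC50.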

Assay [6] deals with Cytochrome P450 1A2 (Homo sapiens) (UniProt P05177). As to the kind of experiment: p450-cyp1a2 (AID 410; calls by dose curve; note: potency is the fitted concentration of half-maximal effect;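 for activity change, negative = inhibition: -100% = full effect of reference inhibitor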). The procedure, abridged:
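Luminescent demethylation readout: Luciferin-ME (100uM, equal to Km) turned over by 20nM CYP1A2 for 60 min at room temperature after NADPH regeneration addition, following 10 min compound preincubation. Normalization used 57 uM furafylline as full inhibition.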

Assay [7] in a line: Stat Signaling Pathway (AID 446; active = well fitted curve in either direction with a large enough effect, not every such curve was filed as active;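 note: ME-180 cervical cancer cells given 40 pM IL-6 alongside compound; SIE-controlled beta-lactamase reporter measured as 460/530 nm FRET emission ratio; % is set by controls: 0 for no effect and ±100 for the full control effect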). The procedure, abridged:
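FRET read-out (405 nm excitation, 460/530 nm emission) of a beta-lactamase reporter under a STAT-inducible element in ME-180 cervical carcinoma cells. Cells with compound receive 40 pM IL-6 for 5 h. Values are normalised to AC90 stimulation and AC90 JAK-inhibitor controls.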

Assay [8] has as its target Glucocorticoid receptor (Homo sapiens) (UniProt P04150). The assay can be described thus: GR-EFC Redistribution (AID 451; calls by dose curve; note: potency is the fitted concentration of half-maximal effect). The note with it: CHO-K1 GR-EFC translocation, beta-gal luminescence, 2 h. The procedure, abridged:
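CHO-K1 cells expressing nuclear EA and GR-ED fragments of b-gal; compounds titrated up to 46 uM final, 2 h at 37 C. GR nuclear translocation read as complemented b-gal luminescence after 1 h RT detection.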

The target in assay [9] is Mitogen-activated protein kinase 10 (Mus musculus) (UniProt Q61831). The assay can be described thus: JNK3 AlphaScreen Assay (AID 530; active = well fitted curve in either direction with a large enough effect, not every such curve was filed as active;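 note: kinase came from lysate of stimulated human HepG2 cells; signal reports phosphorylation of biotinylated GST-cJun 1-79 at Ser73 with 10 µM ATP; % is set by controls: 0 for no effect and ±100 for the full control effect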). Put shortly: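 Activity was read by AlphaScreen after JNK3-containing HepG2 lysate (cytokine pre-activated) phosphorylated biotinylated GST-cJun with 10 uM ATP at room temperature. Phospho-Ser73 cJun antibody with Protein-A acceptor beads provided detection.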
A general note: Alpha assays give light when donor and acceptor beads are brought close together.

The target in assay [10] is 3',5'-cyclic-AMP phosphodiesterase 4B (Homo sapiens) (UniProt Q07343). As to the kind of experiment: qHTS Assay for Inhibitors of PDE-IV (AID 607; active = well fitted activation curve with a large enough effect in the main read-out, with a control signal flat, not every such curve was filed as active; note: % of control where 0% means no effect). The procedure, abridged:
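Cell-based read-out of cAMP via a modified cyclic nucleotide-gated channel and membrane potential dye (535/590 nm) in HEK293 cells expressing PDE4 endogenously. Compounds tested up to 22.9 uM final; 100 uM RO 20-1724 reference.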

The target in assay [11] is Cytochrome P450 3A4 (Homo sapiens) (UniProt P08684). The assay can be described thus: qHTS Assay for Activators of Cytochrome P450 3A4 (AID 885). Note: nearly all actives have a fitted effect of over 65% in size. Put shortly:
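Luminescent readout of luciferin formed from 25 uM Luciferin-PPXE (KM level) by 20 nM CYP3A4 in 200 mM KPO4, with 60 min NADPH-driven reaction at room temperature after 10 min compound exposure. Ketoconazole (57 uM) defined 100% inhibition.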

A short description of assay [12]: qHTS Assay for Lipid Storage Modulators (AID 1519; calls by dose curve). The settings on record: Drosophila S3 cells, BODIPY lipid droplet/cell ratio, laser cytometry, cells loaded with oleic acid; for activity change, negative = inhibition: at 57.5 µM (top of the series). Put shortly: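 Cells seeded at 5,000 per well were treated with compounds over a concentration series and loaded with oleic acid (400 uM, as added). Lipid droplet fluorescence (488 nm excitation, 500-530 nm channel) was read by laser-scanning cytometry and normalized to 20 uM Triacsin C.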

In assay [13] the target is Calcium and integrin-binding protein 1 (Homo sapiens) (UniProt Q99828). As to the kind of experiment: Primary qHTS for Identification of Calcium Integrin Binding Protein 1 (CIB1) Competitor (AID 1508620). Put shortly: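 Fluorescence polarization competition: GST-tagged CIB1 (1 uM final) preincubated with compound 15 min at room temperature, then FITC-labelled alphaIIb peptide (100 nM final) added. After 15 min at room temperature, polarization read at Ex 480/Em 540.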
Chain of Calcium and integrin-binding protein 1 (Homo sapiens) (Q99828 whole entry, looked up): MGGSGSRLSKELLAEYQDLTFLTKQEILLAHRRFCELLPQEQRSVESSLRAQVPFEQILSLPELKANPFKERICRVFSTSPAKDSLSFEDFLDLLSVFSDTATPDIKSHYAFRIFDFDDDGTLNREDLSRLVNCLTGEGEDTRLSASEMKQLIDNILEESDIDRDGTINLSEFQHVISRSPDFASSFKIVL

Assay [14] is described as follows: NFAT Signaling Pathway (AID 444; active = well fitted curve in either direction with a large enough effect, not every such curve was filed as active). The settings on record: Jurkat NFAT-bla M1, carbachol, beta-lactamase ratio, 5 h. The procedure, abridged: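 Jurkat cells with NFAT-driven β-lactamase reporter and co-expressed M1 receptor, stimulated with carbachol (final 1 uM, ~EC50), compound titration, 5 h at 37 °C. CCF4 loaded 1 h at RT; 460/530 nm ratio gave %activity and AC50.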

In assay [15] the test system is HIV-1 nucleocapsid protein NCp7 (binding to TG oligonucleotide). As to the kind of experiment: HIV Nucleocapsid (AID 346; call rule not given here;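 note: potency is the fitted concentration of half-maximal effect; potency is for inhibitors that block NC binding and lower polarization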). The note with it: HIV-1 NC / fluorescein-TGTGTGTG probe, fluorescence polarization. The procedure, abridged: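 Inhibition of nucleocapsid binding to single-stranded 5'-TGTGTGTG probe (10 nM) was measured by fluorescence polarization after 1 hr at room temperature with 100 nM protein under high-salt, zinc-containing, reducing conditions.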

The target of assay [16] is Cytochrome P450 2D6 (Homo sapiens) (UniProt P10635). The assay can be described thus: qHTS Assay for Inhibitors and Substrates of Cytochrome P450 2D6 (AID 891). Note: potency is the fitted concentration of half-maximal effect; nearly all actives have a fitted effect of over 60% in size. The procedure, abridged: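 Luminescent read-out of luciferin formed by 5 nM human CYP2D6 demethylating 30 uM Luciferin-ME EGE (Km level) over 60 min at room temperature after NADPH regeneration addition. Data normalized to full inhibition by 1.43 uM quinidine.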
Chain of Cytochrome P450 2D6 (Homo sapiens) (P10635 whole entry, looked up): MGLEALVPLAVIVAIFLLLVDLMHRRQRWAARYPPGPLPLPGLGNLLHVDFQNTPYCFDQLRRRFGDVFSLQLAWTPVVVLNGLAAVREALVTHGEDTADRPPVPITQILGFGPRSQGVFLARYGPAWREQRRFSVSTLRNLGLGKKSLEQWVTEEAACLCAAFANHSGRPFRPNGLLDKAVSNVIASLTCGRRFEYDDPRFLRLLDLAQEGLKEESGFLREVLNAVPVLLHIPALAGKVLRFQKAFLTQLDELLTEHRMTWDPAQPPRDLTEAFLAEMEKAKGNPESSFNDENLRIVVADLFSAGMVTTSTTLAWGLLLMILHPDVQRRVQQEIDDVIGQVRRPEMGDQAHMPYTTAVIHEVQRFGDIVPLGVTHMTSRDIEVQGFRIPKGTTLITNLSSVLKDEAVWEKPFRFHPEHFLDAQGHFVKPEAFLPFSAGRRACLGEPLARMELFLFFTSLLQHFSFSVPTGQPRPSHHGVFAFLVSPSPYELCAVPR

Where [17] appears, read: measured here: cell count channel max response.
Where [18] appears, read: measured here: lipid channel max response.

Chain of Glucocorticoid receptor (Homo sapiens) (P04150 whole entry, looked up, the tested form may be a part): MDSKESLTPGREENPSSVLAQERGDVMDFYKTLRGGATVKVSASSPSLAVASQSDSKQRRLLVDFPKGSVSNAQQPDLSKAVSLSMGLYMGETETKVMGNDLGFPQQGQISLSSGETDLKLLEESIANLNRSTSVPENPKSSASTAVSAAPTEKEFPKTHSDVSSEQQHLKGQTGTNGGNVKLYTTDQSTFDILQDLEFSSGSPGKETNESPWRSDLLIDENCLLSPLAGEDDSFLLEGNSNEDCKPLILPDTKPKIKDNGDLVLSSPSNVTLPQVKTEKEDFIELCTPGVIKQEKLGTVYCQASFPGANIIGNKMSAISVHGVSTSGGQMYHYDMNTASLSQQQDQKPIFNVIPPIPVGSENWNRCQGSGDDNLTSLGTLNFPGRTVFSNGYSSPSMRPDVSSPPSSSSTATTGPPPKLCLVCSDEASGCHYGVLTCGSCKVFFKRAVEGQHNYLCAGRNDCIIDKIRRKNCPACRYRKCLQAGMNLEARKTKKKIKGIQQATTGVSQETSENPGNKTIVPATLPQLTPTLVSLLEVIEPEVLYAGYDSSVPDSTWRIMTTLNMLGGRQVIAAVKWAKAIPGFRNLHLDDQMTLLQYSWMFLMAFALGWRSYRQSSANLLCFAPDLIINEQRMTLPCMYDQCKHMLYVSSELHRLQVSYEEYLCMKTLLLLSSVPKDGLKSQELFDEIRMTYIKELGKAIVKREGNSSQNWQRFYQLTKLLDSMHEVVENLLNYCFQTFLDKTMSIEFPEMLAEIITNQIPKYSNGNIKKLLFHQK
Chain of Cytochrome P450 1A2 (Homo sapiens) (P05177 whole entry, looked up): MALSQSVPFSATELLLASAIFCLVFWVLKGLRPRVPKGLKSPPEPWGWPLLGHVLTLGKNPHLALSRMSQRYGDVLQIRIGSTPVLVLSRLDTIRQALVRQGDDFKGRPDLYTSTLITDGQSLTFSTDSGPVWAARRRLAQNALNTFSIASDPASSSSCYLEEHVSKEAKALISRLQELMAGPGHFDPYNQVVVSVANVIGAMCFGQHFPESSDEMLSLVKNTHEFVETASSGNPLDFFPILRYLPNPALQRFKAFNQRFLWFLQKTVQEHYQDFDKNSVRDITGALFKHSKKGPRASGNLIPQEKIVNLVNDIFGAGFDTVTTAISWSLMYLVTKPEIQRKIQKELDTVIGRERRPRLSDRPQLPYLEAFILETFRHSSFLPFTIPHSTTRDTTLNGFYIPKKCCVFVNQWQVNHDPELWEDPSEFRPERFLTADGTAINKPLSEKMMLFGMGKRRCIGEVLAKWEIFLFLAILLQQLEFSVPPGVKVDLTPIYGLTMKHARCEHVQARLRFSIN
Chain of 3',5'-cyclic-AMP phosphodiesterase 4B (Homo sapiens) (Q07343 whole entry, looked up): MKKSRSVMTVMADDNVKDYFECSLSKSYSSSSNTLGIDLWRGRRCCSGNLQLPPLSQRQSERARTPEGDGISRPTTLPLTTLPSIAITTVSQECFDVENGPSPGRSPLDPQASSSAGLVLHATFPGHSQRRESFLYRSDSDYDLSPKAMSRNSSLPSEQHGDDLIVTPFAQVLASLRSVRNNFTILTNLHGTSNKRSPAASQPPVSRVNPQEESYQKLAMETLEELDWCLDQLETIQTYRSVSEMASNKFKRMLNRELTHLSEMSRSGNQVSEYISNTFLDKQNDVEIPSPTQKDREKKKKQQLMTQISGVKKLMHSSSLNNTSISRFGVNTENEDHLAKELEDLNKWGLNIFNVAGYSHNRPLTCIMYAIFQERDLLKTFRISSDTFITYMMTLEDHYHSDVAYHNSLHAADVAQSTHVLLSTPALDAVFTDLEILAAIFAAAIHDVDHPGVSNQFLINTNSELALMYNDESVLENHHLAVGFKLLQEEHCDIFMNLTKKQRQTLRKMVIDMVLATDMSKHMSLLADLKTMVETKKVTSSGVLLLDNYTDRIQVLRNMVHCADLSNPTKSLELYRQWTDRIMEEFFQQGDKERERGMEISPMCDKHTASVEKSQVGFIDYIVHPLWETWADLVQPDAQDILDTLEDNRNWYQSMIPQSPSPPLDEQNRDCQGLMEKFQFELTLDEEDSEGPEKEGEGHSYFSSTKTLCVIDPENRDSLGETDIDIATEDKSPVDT
Chain of Cytochrome P450 3A4 (Homo sapiens) (P08684 whole entry, looked up): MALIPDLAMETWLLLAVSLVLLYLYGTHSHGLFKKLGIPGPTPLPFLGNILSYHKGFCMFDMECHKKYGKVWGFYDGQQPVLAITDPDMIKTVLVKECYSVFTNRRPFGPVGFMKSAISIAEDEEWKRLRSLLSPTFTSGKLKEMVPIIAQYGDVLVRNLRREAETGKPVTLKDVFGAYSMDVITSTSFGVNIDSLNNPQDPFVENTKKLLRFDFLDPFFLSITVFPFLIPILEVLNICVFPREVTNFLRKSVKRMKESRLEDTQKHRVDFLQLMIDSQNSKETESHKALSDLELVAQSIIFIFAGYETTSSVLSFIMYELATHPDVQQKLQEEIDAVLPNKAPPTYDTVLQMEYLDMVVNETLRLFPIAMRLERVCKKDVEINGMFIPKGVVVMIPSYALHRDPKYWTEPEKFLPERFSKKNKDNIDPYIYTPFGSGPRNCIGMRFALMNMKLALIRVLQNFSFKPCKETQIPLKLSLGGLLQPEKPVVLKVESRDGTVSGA

`CC(C)C1C(=O)N2CCC[C@H]2[C@]2(O)O[C@](NC(=O)[C@@H]3C=C4c5cccc6[nH]cc(c56)C[C@H]4N(C)C3)(C(C)C)C(=O)N12` (stereo partly specified): the molecule was classed as inactive in assay [1]. The Potency in assay [2] was 31.6 µM (active).

For the molecule `O=C(CN1CCCCC1c1cccnc1)c1ccccc1` (stereo unspecified), the outcome in [3] was inactive.

For the molecule `CCCOC(=O)c1cc2c(cn1)[nH]c1ccccc12`, the result in assay [3] was inactive.

Turning to `O=C(O)[C@@H]1Cc2[nH]cnc2C(c2cccnc2)N1` (stereo partly specified), in assay [3], the outcome was inactive.

Consider `COc1ccc(/C=C/C(=O)N2CC3C[C@@H](C2)Cn2c3cccc2=O)cc1OC`, for which the result in [3] was inactive.

Take `CC[C@]12CCCN3CCC4(c5ccccc5NC4C(C(=O)O)C1)C32` (stereo partly specified): in assay [3], the result was inactive.

Take `c1ccc(N2CC[C@@]3(CCCNC3)C2)cc1`: the Potency in [4] was > 11.4 µM (inactive); in assay [6], 39.8 µM (active); in assay [8] it was > 46 µM (inactive); in assay [2], 44.7 µM (active). For the same molecule, the molecule was classed as inactive in [5], in assay [7], in assay [9] and in assay [1]. Further, the Potency entry in assay [10] and in assay [11] was “inactive” each time. In addition, the activity change, negative = inhibition in assay [12] is 5.37% (inactive). Also, the max response in assay [12] (setting [17]) turned out to be 5.01%; in assay [12] (setting [18]) it was 10.7%.

Turning to `Cc1ccc2nc(NC3=NC(c4[nH]ncc4Cl)C4=C(CCCC4=O)N3)oc2c1` (stereo unspecified), the result in [13] was inactive.

As for `CCOC(=O)C1CCN(C(=O)C2(NC(=O)Nc3ccccc3Cl)CCCC2)CC1`, the outcome in [13] was inactive.

For the molecule `C[C@@H]1O[C@@H](O[C@H]2CC[C@]3(C=O)C4CC[C@]5(C)[C@@H](C6=CC(=O)OC6)CC[C@]5(O)[C@@H]4CC[C@]3(O)C2)[C@H](O)[C@H](O)[C@H]1O` (stereo partly specified), the outcome in assay [3] was inactive.

With `O=C(O)[C@@H]1CSC(c2cccnc2)N1` (stereo partly specified), in assay [1], the call was inactive. Moreover, the Potency result in assay [2] was “inactive”.

Regarding `Cc1c(P(=S)(c2ccccc2)c2ccccc2)[n+]2ccccc2n1C`, the outcome in [13] was inactive.

As for `COc1cccc(CNc2ccc(S(=O)(=O)Nc3nc(C)c(C)s3)cc2)c1O`, the result in assay [13] was inactive.

With `Cc1cc(-c2nnc3n2CCCCC3)c(C)n1-c1cccnc1`, the outcome in assay [13] was inactive.

Consider `N#C/C(=C\c1ccc(O)c(O)c1)C(N)=S`, for which the Potency is 12.6 µM (active) and 6.31 µM (active) in assay [6]; > 46 µM (inactive) in assay [8]; 10 µM (active) in assay [2]. Further, in [14] (at 38 µM (top of the series)), the activity change, negative = inhibition is -11.5% (inactive). For the same molecule, the Potency entry in assay [10] and in [11] was “inactive” throughout.

For the molecule `c1ccc(N2CCC3(CCNCC3)CC2)nc1`, the Potency is > 20 µM (inactive) in assay [15], > 11.4 µM (inactive) in assay [4], > 46 µM (inactive) in assay [8] and 1.26 µM (active) in assay [16]. The call in assay [5], in assay [7], in [9] and in assay [1] was inactive. The Potency result in [6], in assay [10] and in assay [11] was “inactive” in each case. For the same molecule, the activity change, negative = inhibition in [12] was 6.81% (inactive). In addition, the max response in assay [12] (setting [17]) is 19.9%; in [12] (setting [18]), 29.9%.

For the molecule `c1ccc(N2CCCC3(CCNCC3)C2)nc1`, the results for the Potency in assay [4] and in assay [6] were > 11.4 µM (inactive) and 25.1 µM (active), respectively. Besides, the molecule was called inactive in [5], in [7], in [9] and in assay [1]. The figures for the activity change, negative = inhibition in assay [14] (at 7.69 µM (top of the series)) and in assay [12] were -27% (inactive) and 3.94% (inactive), respectively. Also, the Potency result in assay [11] was “inactive”. The max response in assay [12] (setting [17]) was 2.21%; in [12] (setting [18]) it was 8.95%.

For `CC1=C(C(=O)Nc2nccs2)C(c2ccccc2Br)N=C(Nc2nc3ccccc3o2)N1` (stereo unspecified), the result in [13] was inactive.

As to `c1ccc(N2CCCC3(CCNCC3)C2)cc1`, the Potency in [4] is > 11.4 µM (inactive); in assay [8] it was > 46 µM (inactive); in [16], 7.94 µM (active). The molecule was called inactive in [5], in [7], in assay [9] and in assay [1]. For the same molecule, the Potency result in assay [6], in assay [10] and in assay [11] was “inactive” each time. The activity change, negative = inhibition in assay [14] (at 7.69 µM (top of the series)) was -13.8% (inactive); in assay [12] it was 4.45% (inactive). Also, the values for the max response in assay [12] (setting [17]) and in [12] (setting [18]) were 4.47% and 14.8%, respectively.

On to `CCOc1ccc(CCNC(=O)c2cc3ncccc3n2Cc2cccc(C)n2)cc1OCC`, for which the outcome in assay [13] was inactive.

As for `COc1ccc(NC(=O)N2CCCC3(CCN(C(=O)Oc4ccccc4)CC3)C2)cc1`, the Potency is > 20 µM (inactive) in assay [15], > 11.4 µM (inactive) in [4], 12.6 µM (active) in assay [6] and > 46 µM (inactive) in assay [8]. Further, the molecule was called inactive in assay [5], in assay [7], in assay [9] and in assay [1]. The Potency result in assay [10], in [11] and in assay [2] was “inactive” in each case.
